In PubChem BioAssay AID430 (Sanford-Burnham Center for Chemical Genomics, 2006):
Screen size: about 63,000 compounds; about 1,100 (1.7%) were called active. The full list was thinned out, with actives kept by preference. Potency and affinity values are given separately. Values without a mark were called inactive. Rule as the data show it: active = cytotoxicity above about 50%; inactive = the rest.

Assay: HPDE-C7 pancreatic duct cell viability loss – fluorescence, HTS (AID 430);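 also: cells exposed to compound for 48 hours before viability readout; 0% = vehicle and 100% = reference cytotoxic drug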
Conditions: HPDE-C7 pancreatic duct cells viability, at 10 µM, stronger effect = higher value

Row | Compound | cytotoxicity
1 | O=C(NC1CCCCC1)C(c1ccccc1F)N(Cc1ccco1)C(=O)Cn1nnc2ccccc21 (centres undefined) | 63.4% (active)
2 | Cc1[nH]nc2c1C1(CCN(Cc3ccccc3)CC1)C(C#N)=C(N)O2 | -9.5%
3 | CCN(CCCNC(=O)C1CCN(S(=O)(=O)CC)CC1)c1ccccc1 | -4%
4 | CCCCCCOC(=O)C(C#N)c1nc2ccccc2nc1N1CCN(CC)CC1 (centres undefined) | 12.4%
5 | Cc1ccccc1NC(=O)c1ccc(F)c(S(=O)(=O)N2CCN(c3ccccn3)CC2)c1 | -26.8%
6 | Cc1cccc(N2CCN(c3cccc(C)c3)C2c2cccnc2)c1 | 52.6% (active)
7 | CCOC(=O)N1CCC(NC(=O)CC(NS(=O)(=O)c2ccc(Cl)cc2)c2ccco2)CC1 (centres undefined) | -6.1%
8 | Cn1c(N)c(C(=O)COC(=O)C2(c3ccccc3F)CCCC2)c(=O)n(C)c1=O | -7%
9 | CCN(CC)c1ccc(NC(=O)c2cccc(OC)c2)c(C)c1 | 39.6%
10 | O=C(Nc1ccccc1C(=O)N1CCCC1)C1CCN(c2ncccn2)CC1 | -9.4%
11 | Cc1cc(Nc2ccccc2)nc(-c2ccccc2O)n1 | -2.9%
12 | Cn1c(C(=O)OCC(=O)NCc2cccs2)cc2sccc21 | 9.4%
13 | COc1ccc(S(=O)(=O)C(C#N)c2nc3ccccc3nc2N2CCCC(C)C2)cc1 (centres undefined) | 61.7% (active)
14 | c1ccc(C(CN2CCOCC2)c2ccccc2)cc1 | -12%
15 | COc1cccc2[nH]c3c(N4CCN(Cc5ccc6c(c5)OCO6)CC4)ncnc3c12 | 47.6%
16 | O=C(c1ccc(COc2ccc(Cl)cc2)o1)N1CCN(Cc2ccc3c(c2)OCO3)CC1 | 69.1% (active)
17 | CC(=O)Nc1ccc(S(=O)(=O)NCC(C)NS(=O)(=O)c2ccc(NC(C)=O)cc2)cc1 (centres undefined) | -20%
18 | O=C(Nc1nnc(-c2cccs2)o1)c1cccc(Oc2ccccc2)c1 | 50.4% (active)
19 | C=CCn1cnc2c(c1=O)c1nc3ccccc3nc1n2/N=C/c1cccc(OC)c1OC | 46.6%
20 | O=C(c1ccccc1)N1CCCOC1c1ccccc1 (centres undefined) | 2.4%
21 | COC(=O)c1oc2ccc(Br)cc2c1-n1cccc1 | 1.1%
22 | Cc1ccc(S(=O)(=O)C(C#N)c2nc3ccccc3nc2N2CC(C)OC(C)C2)cc1C (centres undefined) | 50% (active)
23 | COc1ccc(CN(C(=O)CSc2nnc(-c3ccccc3F)o2)c2ccc(F)cc2)cc1 | 6.6%
24 | Cc1ccc(C2C3CN(C(C)C)CC=C3C(C#N)=C(N)C2(C#N)C#N)cc1 (centres undefined) | -0.7%

Row | Compound | cytotoxicity
25 | COc1cccc(CNC(=O)c2cc3oc4ccccc4c3n2C)c1OC | 53.5% (active)
26 | Cc1ccc2oc3c(c(=O)c2c1)C(c1ccc(F)cc1)N(CCCN1CCOCC1)C3=O (centres undefined) | -11.5%
27 | O=C(NCc1cccnc1)c1cc(-c2ccco2)on1 | 1.9%
28 | CCn1cnc2scc(-c3ccccc3)c2c1=O | -9.7%
29 | CC(=O)c1cc2c(cc1NS(=O)(=O)c1ccc3c(c1)OCCO3)OCO2 | 36.4%
30 | CCCn1c(NCc2ccco2)nc2ccccc21 | 2%
31 | Cc1cc(=O)n2c3c(sc2n1)C(=O)N(Cc1ccccc1)C3=O | 3.8%
32 | C/C(=C\c1ccco1)C1C(C#N)=C(N)OC2=C1C(=O)CC(C)(C)C2 (centres undefined) | -2%
33 | CCOc1cc(C2C(C#N)=C(N)Oc3n[nH]c(CC)c32)ccc1OCCN1CCOCC1 (centres undefined) | -1.8%
34 | COC(=O)c1cc(OC)c(OC)cc1N=CC1=C(O)CC(C)(C)CC1=O | 10.3%
35 | COc1cc(-c2ccccc2)nc(N)n1 | -3.4%
36 | Cn1c(=O)c2c(ncn2CC(=O)N2CCCc3ccccc32)n(C)c1=O | -15.8%
37 | COc1ccc(-n2nc(C(=O)N3CCC(C#N)CC3)c3c4ccccc4n(C)c3c2=O)cc1 | -4.7%
38 | Cc1ccc2cc3cc(C(=O)N4CCN(C(=O)c5ccco5)CC4)sc3nc2c1 | -0.9%
39 | C=CCn1c(SCC(=O)NC(=O)NCc2ccco2)nc2sc(C)c(C)c2c1=O | -0.5%
40 | COc1cccc(C2=CC(c3ccc(N(C)C)cc3)n3nnnc3N2)c1 (centres undefined) | -3%
41 | COc1cccc(-c2nnc(NC(=O)c3ccc(S(=O)(=O)N(CC(C)C)CC(C)C)cc3)o2)c1 | 51.2% (active)
42 | COCCNC(=O)C(c1ccccc1C)N(CCOC)C(=O)Cn1nnc2ccccc21 (centres undefined) | 4.3%
43 | O=C(Cn1c(=O)[nH]c2ccsc2c1=O)N1CCN(c2ccc(F)cc2)CC1 | 9.5%
44 | COc1cccc(N2CCN(CC(=O)c3c[nH]c4ccc(OC)cc34)CC2C)c1 (centres undefined) | 9.5%
45 | FC(F)(F)c1cccnc1N1CCN(c2ncnc3nc[nH]c23)CC1 | -5.7%
46 | O=C1CC(N2CCN(c3ccccc3)CC2)C(=O)N1c1ccc2c(c1)OCCO2 (centres undefined) | -4.9%
47 | CCOc1ccc(N(CC(=O)N2CCc3ccccc32)S(=O)(=O)c2c(C)noc2C)cc1 | -26.9%
48 | CC(=O)NC1CC2CCCC(C1)N2S(=O)(=O)c1ccccc1 (centres undefined) | -17.7%

Row | Compound | cytotoxicity
49 | Cc1nn(C)c(C)c1CNC(=O)c1nn2c(c1Cl)NC(c1cccs1)CC2C(F)(F)F (centres undefined) | -0.2%
50 | Cc1nnc(SCc2cc(=O)[nH]c(Nc3nc(C)c4ccccc4n3)n2)s1 | -0.8%
51 | O=C(Nc1ccc(N2CCOCC2)c(Cl)c1)c1c(F)c(F)c(F)c(F)c1F | 54.5% (active)
52 | C/C=C/COC(=O)c1[nH]c2c(c1C)C(=O)CC(c1ccco1)C2 (centres undefined) | 63.7% (active)
53 | Cc1nc(N2CCN(C(=O)c3ccco3)CC2)c2c3c(sc2n1)CCC3 | 8.5%
54 | Cc1cc(Nc2nc3ccccc3[nH]c2=O)n(-c2ccccc2)n1 | 8%
55 | COc1ccc(Cn2nnnc2CN2CCOCC2)cc1 | -5.5%
56 | O=C(Nc1ccc2nc(-c3ccco3)[nH]c2c1)c1cccs1 | 8%
57 | O=C(CSc1ccc2c(c1)OCCO2)NCCN1C(=O)CSC1=O | 3.6%
58 | O=C(c1ccco1)N1CCN(C(=O)N2c3ccccc3Sc3ccccc32)CC1 | 73.2% (active)
59 | COc1ccc(C(=O)c2ccc(OC)c(N)c2)cc1N | 78.9% (active)
60 | O=c1[nH]c(CN2CCc3ccccc3C2)nc2ccccc12 | 3.3%
61 | Cc1cccc(-c2nc(CS(=O)CC(=O)NCCCSC3CCCCC3)c(C)o2)c1 (centres undefined) | 56.1% (active)
62 | CC(C)(C)NC(=O)CSc1nnc(-c2ccco2)n1Cc1ccco1 | -15.8%
63 | CN1CCN(c2ncnc3c2[nH]c2ccc(F)cc23)CC1 | 6.4%
64 | COc1ccc(C(=O)N(CN2CCCC2=O)c2nccs2)cc1OC | 6.2%
65 | O=C1c2[nH]nc(-c3ccccc3O)c2C(c2cccc(Cl)c2)N1CC1CCCO1 (centres undefined) | 32.4%
66 | Cc1ccccc1Cc1c(C)nc2nc(SCC(=O)NCc3ccco3)nn2c1C | 12%
67 | CCOc1ccccc1NC(=O)CSc1nccn1-c1ccccc1 | -12.5%
68 | COc1cc2c(cc1OC)C(/C(C#N)=N\O)=NC(C)(C)C2 | 13%
69 | CCOC(=O)Nc1cc(=O)c2ccccc2o1 | 53.2% (active)
70 | COc1cccc(Oc2cn[nH]c2-c2ccc(OC)cc2O)c1 | 72.7% (active)
71 | N#CC1=C(N)n2c(s/c(=C\c3ccco3)c2=O)=C(C#N)C1c1ccco1 (centres undefined) | 12.3%
72 | CCOC(=O)C1CCN(C(=O)Nc2ccccc2Cl)CC1 | 4%

Row | Compound | cytotoxicity
73 | CCOc1cccc(C(=O)Nc2cc(-c3nn4c(C)nnc4s3)ccc2C)c1 | -4.1%
74 | COC(=O)c1ccc(Cl)c(NC(=O)CN2CCOCC2)c1 | 0.1%
75 | COc1cc(C2C(C(=O)c3ccc(C)o3)=C(O)C(=O)N2c2cc(C)on2)ccc1O (centres undefined) | -0.7%
76 | Cc1nc(NC2=NCN(Cc3ccc4c(c3)OCO4)CN2)nc2ccccc12 | 2.1%
77 | N#Cc1c(NC(=O)c2cc(C3CC3)on2)sc2c1CCC2 | 65.1% (active)
78 | Cc1cc(C(=O)Nc2ccc(S(=O)(=O)N3CCCC3)cc2)cs1 | -11.4%
79 | Oc1ccc(-c2nc(-c3ccc(O)c(O)c3)cs2)cc1 | 73.5% (active)
80 | O=C1CC(c2ccc3c(c2)OCO3)c2cc3c(cc2N1)OCO3 (centres undefined) | -5.6%
81 | CCOc1ccc2nc(C)cc(C(=O)O)c2c1 | 33.6%
82 | COCCn1c(N)c(C(=O)NCc2cccs2)c2nc3ccccc3nc21 | -11.2%
83 | CCOC(=O)N1CCN(c2c(N3CCC(N4CCCCC4)CC3)c(=O)c2=O)CC1 | 10.5%
84 | Cc1nc(C)c(C(=O)C2=C(O)C(=O)N(CCN3CCOCC3)C2c2cccnc2)s1 (centres undefined) | -12.6%
85 | CC(=O)N1CCN(CC(=O)Nc2c(Cl)cc(Cl)cc2Cl)CC1 | 0%
86 | COc1cccc(OCc2nc3ccccc3[nH]2)c1 | -1.9%
87 | Cc1ccccc1-n1nnnc1-c1ccccc1 | -2.5%
88 | COc1ccc(-c2nnc(NC(=O)C(C)C)o2)cc1 | -7.7%
89 | O=C(C1Cc2ccccc2O1)N1CCCCC1 (centres undefined) | -12.6%
90 | Cc1c(C(=O)O)sc2ncn(C)c(=O)c12 | -7.5%
91 | Cc1cccc(-c2noc(CN(C(=O)CCc3ccccc3)C(C)C)n2)c1 | -16.1%
92 | O=C(NCC1(N2CCOCC2)CCCCC1)c1ccc(Cl)c(S(=O)(=O)NCc2ccco2)c1 | -1.6%
93 | O=S(=O)(c1ccc(Br)s1)N1CCN(c2ccccc2)CC1 | -10.8%
94 | O=C(c1ccccc1F)N1CCN(c2cccc(C(F)(F)F)c2)CC1 | -5%
